Each structure is given as a SMILES string. Several values for one entry are separate records, joined by “and”; a condition that tells them apart may be missing. Identical values can stand only once. The campaign covered roughly 16,000 compounds. About 5,700 (36%) were called active. Roughly 24% stayed inconclusive and do not appear here. Calls follow the shape of the dose curve; as a rule, active = well fitted curve in the direction sought with a large enough effect; inconclusive = small, poorly fitted or top-dose-only effect, or effect the other way; inactive = no such curve, though single readings can be large or run the other way. The list shows a part of the results.

Broadly, the AC50 is the concentration at which the activity in the assay is half-maximal.
% is scaled to controls: 0 for no effect and ±100 for the full control effect.

For this experiment, the target named is Cytochrome P450 1A2 (Homo sapiens) (UniProt P05177). Description: Cytochrome panel assay with activity outcomes. The conditions noted are these: recombinant CYP, pro-luciferin dealkylation, luminescence, p450-cyp1a2; series mostly up to 57.1 µM.
Sequence of Cytochrome P450 1A2 (Homo sapiens) (P05177 whole entry, looked up): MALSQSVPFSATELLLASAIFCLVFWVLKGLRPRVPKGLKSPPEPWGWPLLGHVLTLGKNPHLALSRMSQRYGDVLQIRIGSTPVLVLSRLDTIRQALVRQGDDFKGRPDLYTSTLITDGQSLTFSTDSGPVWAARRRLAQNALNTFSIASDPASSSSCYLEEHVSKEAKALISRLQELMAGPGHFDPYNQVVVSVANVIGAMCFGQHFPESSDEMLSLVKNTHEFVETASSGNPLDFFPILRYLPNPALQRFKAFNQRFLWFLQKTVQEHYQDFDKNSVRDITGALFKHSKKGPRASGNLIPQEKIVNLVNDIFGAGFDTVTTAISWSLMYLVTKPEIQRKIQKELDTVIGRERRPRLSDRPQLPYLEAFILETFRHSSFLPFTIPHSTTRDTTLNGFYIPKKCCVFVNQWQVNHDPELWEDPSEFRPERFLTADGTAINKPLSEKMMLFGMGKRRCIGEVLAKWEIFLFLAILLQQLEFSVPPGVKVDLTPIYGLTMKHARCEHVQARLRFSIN
For `O=C1NC(=O)N(CCNc2ncc(C(F)(F)F)cc2Cl)C(=O)C1/C=N/OCc1c(F)cccc1Cl` (stereo not given), the AC50 entry is “inactive”. Regarding `O=C(O)[C@@H]1[C@H](C(=O)O)[C@]2(Cl)C(Cl)=C(Cl)[C@@]1(Cl)C2(Cl)Cl`, the activity, negative = inhibition was -14.5% [at 11.4 µM] (inactive). Turning to `O=C(Oc1ccccc1)N1CCC2(CCCN(Cc3ccccc3)C2)CC1`, the AC50 result is “inactive”. Same read-out and setting: the value for `O=C1c2cc([N+](=O)[O-])ccc2-c2ccc3c4ccc5c6c(ccc(c7ccc1c2c73)c64)C(=O)c1cc([N+](=O)[O-])ccc1-5` was 0.794 µM (active). Same read-out and setting: the value for `CC(C(=O)c1c[nH]c2ccccc12)N1CCSCC1` (stereo not given) was 15.8 µM (active); that for `CCCCc1nc2ccccc2c(=O)n1-c1ccccc1[N+](=O)[O-]` was 14.1 µM (active); that for `NC[C@H](O)c1ccc(O)cc1` was “inactive”. Regarding `CC[C@@H](CO)Nc1nc(NCc2ccccc2)c2ncn(C(C)C)c2n1`, the AC50 is 12.6 µM (active). In the case of `O=[N+]([O-])c1cc(-c2ccc([As](=O)(O)O)cc2)ccc1[As](=O)(O)O`, the activity, negative = inhibition is -10.9% [at 2.29 µM] (inactive). As to `COc1cc2c(cc1OC)[C@H](C)NCC2`, the AC50 entry is “inactive”. Regarding `COC(=O)N1CCC2(CCCN(C)C2)CC1`, the AC50 entry was “inactive”. The same measure, in the same setting: under `CC1CN=C(Nc2cccc3ccccc23)S1` (stereo not given) stands 2 µM (active); under `CC(C)N(CC[C@@](C(N)=O)(c1ccccc1)c1ccccn1)C(C)C`, “inactive”. In the case of `NC(N)=Nc1ccc2[nH]c3c(c2c1)C[C@]1(O)[C@@H]2Cc4ccc(O)c5c4[C@]1(CCN2CC1CC1)[C@@H]3O5`, the AC50 entry is “inactive”. Still for that read-out and setting: the value for `O=[N+]([O-])c1cc([As](=O)(O)O)ccc1O` was “inactive”. Same read-out and setting: the value for `C=C[C@H]1CN2CC[C@@H]1C[C@H]2[C@@H](O)c1ccnc2ccccc12` was “inactive”; that for `CC(C)CCn1c(N)c(C(=O)NCc2cccs2)c2nc3ccccc3nc21` was 2.24 µM (active); that for `N#C/C(=C\c1ccc(O)c(O)c1)C(N)=S` was 12.6 µM (active) and 6.31 µM (active). On the same count and under the same terms, the value for `O=C1CN=C(c2cccs2)c2c(sc3c2CCCC3)N1` was 15.8 µM (active). Turning to `CC(C)NP(=O)(NC(C)C)OP(=O)(NC(C)C)NC(C)C`, the AC50 entry was “inactive”. Same read-out and setting: under `CN1CC[C@@]2(CCCN(C(=O)Oc3ccccc3)C2)C1` stands “inactive”; under `C=C1[C@@H]2C[C@@]3([C@H]1O)[C@H]1C[C@@H]4[C@@]5(C)CC[C@H](O)[C@]4([C@H]1N(CC)C5)[C@H]3C[C@H]2O`, “inactive”; under `Cn1c(=O)c2[nH]cnc2n(C)c1=O`, “inactive”.

As to `COc1cc(OC)c(/C=C2/C(=O)Nc3ccccc32)c(OC)c1`, the half-maximal activity concentration (AC50) was 0.501 µM (active). On the same count and under the same terms, the value for `c1ccc(N2CC3(CCNCC3)C2)cc1` was “inactive”. In the case of `CC(=O)OCC1=C(C(=O)O)N2C(=O)[C@@H](N)[C@@H]2SC1`, the AC50 result is “inactive”. The same measure, in the same setting: the value for `CN(C)Cc1c[nH]c2ccccc12` was “inactive”. On the same count and under the same terms, under `c1ccc2sc(C3(N4CCCCC4)CCCCC3)cc2c1` stands “inactive”; under `COc1cc(/C=N/NC(=O)CN2CC(c3ccccc3)CC2=O)ccc1OC(=O)N(C)C` (stereo not given), “inactive”; under `CC[C@]1([C@H]2O[C@@H]([C@@H]3O[C@](O)(CO)[C@@H](C)C[C@H]3C)C[C@H]2C)CC[C@@H]([C@]2(C)CC[C@@]3(C[C@@H](O)[C@@H](C)[C@@H]([C@H](C)[C@H](OC)[C@H](C)C(=O)O)O3)O2)O1`, “inactive”.

Take `C[C@]12CC[C@H](O)C[C@@H]1CC[C@H]1[C@H]2CC[C@]2(C)C(=O)CC[C@@H]12`: the AC50 entry was “inactive”. The same measure, in the same setting: the value for `O[Si@](CCCN1CCCCC1)(c1ccc(F)cc1)C1CCCCC1` was “inactive”; that for `CCCCn1c(O)c(C=NCCN2CCCCC2)c(=O)[nH]c1=O` was “inactive”. `C[C@@H]1[C@@H](C)N1C[C@H](O)Cn1ccnc1[N+](=O)[O-]` (stereo not given in full): the activity, negative = inhibition was -13.2% [at 11.4 µM] (inactive). Turning to `CC[C@@]1(O)C(=O)OCc2c1cc1n(c2=O)Cc2cc3c(NC(=O)CN)cccc3nc2-1`, the activity, negative = inhibition was -12.3% [at 2.29 µM] (inactive). With `Nc1ccncc1`, the AC50 result is “inactive”.

As for `Cc1ncc([N+](=O)[O-])n1CCN=[N+]=[N-]`, the activity, negative = inhibition was -9.71% [at 11.4 µM] (inactive).

Consider `O=C(Oc1ccccc1)N1CCC2(CCN(Cc3nccs3)CC2)CC1`, for which the AC50 result was “inactive”. The same measure, in the same setting: under `C[C@@H]1O[C@H](O[C@@H]2C=C3CC[C@H]4[C@@H](CC[C@]5(C)[C@@H](c6ccc(=O)oc6)CC[C@]45O)[C@@]3(C)CC2)[C@@H](O)[C@H](O)[C@@H]1O` stands “inactive”. With `N[C@H](Cn1ccc(=O)[nH]c1=O)C(=O)O`, the AC50 entry is “inactive”. As to `C/C=C1\C[C@H](C)[C@@](O)(CO)C(=O)OCC2=CCN3CC[C@@H](OC1=O)[C@@H]23`, the AC50 entry is “inactive”. On the same count and under the same terms, under `CC(C)N[C@@H](C)Cc1ccc(I)cc1` stands 10 µM (active); under `COC(=O)[C@@H](N)CCCN=C(N)N[N+](=O)[O-]`, “inactive”; under `O=C(C1CC(=O)N(C2CCCC2)C1)N1CCC2(CC1)OCCO2` (stereo not given), “inactive”. `CC(C)(O/N=C(\C(=O)N[C@@H]1C(=O)N2C(C(=O)[O-])=C(C[n+]3ccccc3)CS[C@@H]12)c1csc(N)n1)C(=O)O`: the activity, negative = inhibition was -8.23% [at 25.6 µM] (inactive).

For the compound `ClCCNc1nc2ccc(Cl)cc2[nH]1`, the half-maximal activity concentration (AC50) was 3.55 µM (active). On the same count and under the same terms, under `CCN1CCN(c2ccc(NC(=O)C(C)C)cc2Cl)CC1` stands “inactive”; under `CCn1c(O)c(C(c2ccccn2)c2c(O)n(CC)c(=S)[nH]c2=O)c(=O)[nH]c1=S`, “inactive”. Same read-out and setting: under `C/C=C1\C[N@@+]2(C)CC[C@@]34C(=C(C=O)[C@H]1C[C@H]32)Nc1ccccc14` stands “inactive”. For the compound `C[C@H](c1ccccc1)N1CCN([C@@H](C)c2ccccc2)CC1`, the activity, negative = inhibition was -16% [at 2.29 µM] (inactive).

As to `CC[C@@]1(O)C(=O)OCc2c1cc1n(c2=O)Cc2cc3ccccc3nc2-1`, the AC50 is 2.51 µM (active).

For the compound `CS(=O)(=O)N1CCCC(C(=O)N2CCC3(CC2)OCCO3)C1` (stereo not given), the AC50 entry was “inactive”. The same measure, in the same setting: under `COC1=CC(=O)O[C@@H](/C=C\c2ccccc2)C1` stands 3.16 µM (active); under `COC1(CS(=O)c2ccccc2)CCN(CCc2c[nH]c3ccc(F)cc23)CC1` (stereo not given), “inactive”; under `CCCC[N+]12CCC(CC1)C(C(=O)c1cccs1)C2` (stereo not given), “inactive”. Still for that read-out and setting: the value for `C[C@H]1C(=O)O[C@@H]2CCN3CC=C(COC(=O)[C@@](C)(O)[C@@]1(C)O)[C@H]23` was “inactive”.

Take `CC(C)COC(=O)OCN1C(=O)CN(CCN2CC(=O)N(COC(=O)OCC(C)C)C(=O)C2)CC1=O`: the AC50 result is “inactive”.

As to `COc1ccc(OC)c([C@H](O)[C@H](C)N)c1`, the AC50 entry is “inactive”. Still for that read-out and setting: the value for `CCCCCCCCCOc1ccc2[nH]cc(CCN)c2c1` was 0.0398 µM (active).

For `COc1ccccc1N1CCNCC1`, the AC50 entry was “inactive”. Same read-out and setting: the value for `CS(=N)(=O)CC[C@@H](N)C(=O)O` (stereo not given in full) was “inactive”. Consider `COCOc1ccc(Br)cc1C(=O)/C=C\c1ccc2c(c1)OCO2`, for which the activity, negative = inhibition was -3.01% [at 11.4 µM] (inactive). Take `O=C(c1cc2cc3ccc(Cl)cc3nc2o1)N1CCC2(CC1)OCCO2`: the AC50 was 6.31 µM (active).

Turning to `N#C/C(=C\c1ccc(O)c(O)c1)C(=O)NCCCNC(=O)/C(C#N)=C/c1ccc(O)c(O)c1`, the AC50 entry is “inactive”. The same measure, in the same setting: under `c1ccc(CCCCN2CCC(c3ccccc3)CC2)cc1` stands 15.8 µM (active); under `CCCN1CCC[C@H](c2cccc(O)c2)C1`, “inactive”; under `N[C@@]1(C(=O)O)CC[C@H](C(=O)O)C1`, “inactive”. With `C[C@@]12CCC(=O)C=C1C=C[C@H]1[C@H]3CC[C@](O)(CCC(=O)O)[C@]3(C)CC[C@@H]12`, the AC50 result was “inactive”.

`Cc1noc(C)c1C(=O)N1CCC2(CCCN(CC(C)C)C2)CC1`: the AC50 entry was “inactive”.

For the compound `CC(C)CN1CCC2(CC1)CCN(C(=O)Oc1ccccc1)CC2`, the AC50 result was “inactive”. Turning to `NC[C@@H](CC(=O)O)c1ccc(Cl)cc1`, the AC50 entry was “inactive”. On the same count and under the same terms, under `CCS(=O)(=O)Nc1cccc(C(=C2CCCCC2)c2cnc[nH]2)c1` stands 0.316 µM (active). In the case of `c1cncc(CNc2cc(-c3ccc4c(c3)OCO4)ncn2)c1`, the AC50 is 0.251 µM (active).

For `C[C@@]12CC[C@H]3[C@@H](CCC4=C(O)C(=O)CC[C@]43C)[C@H]1CCC2=O`, the AC50 entry is “inactive”. Consider `C[N+]12CCC(CC1)[C@@H](OC(=O)C(O)(c1ccccc1)c1ccccc1)C2`, for which the activity, negative = inhibition is 1.75% [at 25.6 µM] (inactive).

With `C=C1CC[C@H](O)C/C1=C/C=C1\CCC[C@]2(C)[C@H]1CC[C@H]2[C@@H](C)CCCC(C)C`, the activity, negative = inhibition is -3.1% [at 25.6 µM] (inactive). Turning to `COC(=O)c1[nH]c2ccc(Br)cc2c1NC(=O)Oc1ccccc1`, the AC50 was 0.0631 µM (active).

For the compound `CC[C@]1(OC(=O)CN)C(=O)OCc2c1cc1n(c2=O)Cc2cc3ccccc3nc2-1`, the activity, negative = inhibition was -17.6% [at 2.29 µM] (inactive). Take `C=CCN1CCC2(C)c3cc(O)ccc3C[C@H]1[C@H]2C`: the AC50 entry was “inactive”.

In the case of `c1cc(CN2CCC3(CCNCC3)CC2)ccn1`, the AC50 entry is “inactive”. Consider `c1ccc2c(c1)OC[C@@H](C1=NCCN1)O2`, for which the AC50 result was “inactive”. Same read-out and setting: under `COc1ccc2c(c1OC)CN1CCc3cc4c(cc3[C@H]1C2)OCO4` stands 1.58 µM (active); under `C=C[C@]12CN(C)[C@H]3C1[C@@]1(C(=O)Nc4ccccc41)[C@H]1C[C@H]2[C@H]3CO1`, “inactive”. Still for that read-out and setting: under `C[C@H]1CC[C@]2(OC1)O[C@@H]1C[C@@H]3[C@@H]4CC[C@H]5C[C@@H](O)CC[C@]5(C)[C@@H]4CC(=O)[C@@]3(C)[C@H]1[C@@H]2C` stands “inactive”; under `COc1ccc2[nH]cc(CCN(C)C)c2c1`, 15.8 µM (active).

In the case of `CNC[C@H](O)c1ccc(OC(=O)C(C)(C)C)c(OC(=O)C(C)(C)C)c1`, the activity, negative = inhibition is -15% [at 25.6 µM] (inactive).

`CC(C)Oc1cccnc1N(C)C1CCN(Cc2ccccc2)CC1`: the AC50 entry was “inactive”. The same measure, in the same setting: the value for `O=C(O)[C@@H]1C[C@H]1[C@@H](NP(=O)(c1ccccc1)c1ccccc1)c1ccccc1` was “inactive”; that for `CSC([N-]/N=C/c1cccc(C)n1)=[S]=[Cu].CS[C@H]([S-])[N-]/N=C/c1cccc(C)n1` was 0.631 µM (active); that for `C[N+]1([O-])[C@@H]2CC(OC(=O)[C@@H](CO)c3ccccc3)C[C@@H]1[C@H]1O[C@H]12` (stereo not given in full) was “inactive”.

Source of the values: PubChem BioAssay AID1851 (National Center for Advancing Translational Sciences (NCATS), 2009).
